# Assay results: PubChem BioAssay (EPA / NIEHS)
# The source made the active and inactive calls. How the source made its calls: active means hit-call score of the fitted dose curve at least 0.9, where 1 is the maximum; inactive means score below 0.9.
# Read-out: Interferon-gamma inducible Protein 10 (IP10), CXCL10 (gene 3627)
# Test: BSK_hDFCGF_IP10: BioMAP Diversity Plus: hDFCGF Assay for Interferon-gamma inducible Protein 10 (IP10) Biomarker Activity (AID 2283053)
# Conditions: primary human foreskin fibroblasts; actives raise or lower the signal
# Method: BSK_hDFCGF is a cell-based, multiplexed-readout assay that uses foreskin fibroblast, a human skin primary cell, with measurements taken at 24 hours after chemical dosing in a 96-well plate.BSK_hDFCGF_IP10 is an assay component measured in the BSK_hDFCGF assay. It measures IP-10 antibody related to regulation of gene expression using ELISA technology.Data from the assay component BSK_hDFCGF_IP10 was analyzed into 1 assay endpoint. This assay endpoint, BSK_hDFCGF_IP10, was analyzed with bidirectional fitting relative to DMSO as the negative control and baseline of activity. Using a type of binding reporter, gain or loss-of-signal activity can be used to understand changes in the signaling as they relate to the gene CXCL10. Furthermore, this assay endpoint can be referred to as a primary readout, because this assay has produced multiple assay endpoints where this one serves a signaling function. To generalize the intended target to other relatable targets, this assay endpoint is annotated to the cytokine intended target family, where the subfamily is chemotactic factor.
# The levels of cell surface (or secreted, indicated by the prefix "s") biomarker endpoints were measured by ELISA. Overt cytotoxicity to cells in confluent adherent cultures (all systems other than the BT system) was assessed by measuring total protein levels using sulforhodamine B (SRB) staining in parallel cultures at the time of biomarker measurements, indicated as SRB endpoints. For proliferation assays for adherent cell types, individual cell types are cultured at sub-confluence and relative cell numbers quantified by SRB staining at time points optimized for each system (48 h: 3C and CASM3C systems; 72 h: BT and HDF3CGF systems; 96 h: SAg system). SRB was performed by staining cells with 0.1% SRB after fixation with 10% TCA and reading wells at 560 nm.Viability and proliferation of PBMC (T cells) was quantified by Alamar Blue reduction for the SAg and BT systems. For PBMC viability (referred to as PBMC Cytotoxicity within the assay endpoint names), cells were plated (75,000/well in a 96-well plate) and then chemical samples added for 1 h before addition of activators, SEB and TSST-1 (20 ng/mL final concentration each). Cells were incubated for 90 h. Then, Alamar Blue (20 uL/well) (Invitrogen, Cat DAL1100) was added for 6 h, and the plates were read with a fluorescence microplate reader at 546/580 nm (excitation/emission). For PBMC proliferation, cells were plated and activated as above but incubated for only 16 h prior to addition of Alamar Blue. Plates were read after 6 h.
SMILES,outcome,AC50
CCCCOC(=O)COC(=O)c1ccccc1C(=O)OCCCC,inactive,
O=C1C=CC(=O)c2ccccc21,,1.55 µM (active)
c1ccc(-c2cccc(-c3ccccc3)c2)cc1,,29.5 µM (active)
CC(C=O)Cc1ccc2c(c1)OCO2 (stereo not given),inactive,
Cc1c([N+](=O)[O-])c(C)c([N+](=O)[O-])c(C(C)(C)C)c1[N+](=O)[O-],inactive,
CCN(CC)C(=O)C(Cl)=C(C)OP(=O)(OC)OC,inactive,
Oc1c(Cl)cc(Cl)cc1Cl,inactive,
CC(C)(COCC1CO1)COCC1CO1 (stereo not given),inactive,
CN(C)C(=S)S,,18 µM (active)
Cc1cc(Cl)ccc1N,inactive,
CCOP(=S)(OCC)SCS(=O)(=O)C(C)(C)C,inactive,
CC(C)(C)c1ccccc1O,inactive,
N#Cc1cccnc1,inactive,
CCOC(=O)CCN(SN(C)C(=O)Oc1cccc2c1OC(C)(C)C2)C(C)C,,37.1 µM (active)
OCCCCO,inactive,
Oc1cccc(-c2ccccc2)c1,inactive,
O=[N+]([O-])c1cccc2ccccc12,inactive,
O=S(=O)(C(Cl)(Cl)Cl)C(Cl)(Cl)Cl,,2.92 µM (active)
OCCN(CCO)CCO,inactive,
Cc1cc(C)cc(C)c1,inactive,

SMILES,outcome,AC50
OC(Cc1ccccc1Cl)(Cn1cncn1)C1(Cl)CC1 (stereo not given),inactive,
Clc1cccc(Cl)c1Cl,inactive,
O=C(CCl)NCO,inactive,
Cc1cc(Cl)ccc1OC(C)C(=O)O (stereo not given),inactive,
Nc1ccc(N)cc1,inactive,
C=CC(Cl)CCl (stereo not given),inactive,
COCC(=O)N(c1c(C)cccc1C)[C@H](C)C(=O)OC,inactive,
O=[N+]([O-])c1ccc(Nc2ccccc2)cc1,inactive,
CC(C)=CC1C(C(=O)OCc2cccc(Oc3ccccc3)c2)C1(C)C (stereo not given),inactive,
CCOP(=O)(OCC)OC(=CCl)c1ccc(Cl)cc1Cl,,36.4 µM (active)
CCCCCCCCCCCCc1cccc(S(=O)(=O)O)c1,,12.7 µM (active)
O=S(=O)(c1ccc(Cl)cc1)c1cc(Cl)c(Cl)cc1Cl,inactive,
OC(Cc1ccccc1Cl)(Cn1[nH]cnc1=S)C1(Cl)CC1 (stereo not given),,29.5 µM (active)
CCOP(=S)(OCC)OP(=S)(OCC)OCC,,29.6 µM (active)
Oc1ccc(Cc2ccc(O)cc2)cc1,inactive,
O=C(N[C@H]1CN2CCC1CC2)c1ccc2c(c1)OCCO2,inactive,
Cc1ccccc1OP(=O)(Oc1ccccc1C)Oc1ccccc1C,,11.2 µM (active)
Cc1ccc2nc3sc(=O)sc3nc2c1,inactive,
Clc1cccc(Cl)c1,inactive,
CC(C)N(C(=O)CCl)c1ccccc1,,3.13 µM (active)
